Inconclusive results are not listed. The source made the active and inactive calls. Unless noted, the call rests on the fitted dose curve; in most records, active means well fitted curve in the direction sought with a large enough effect; inconclusive means small, poorly fitted or top-dose-only effect, or another doubt; inactive means no such curve, though single readings can be large; an effect the other way counts as inactive or inconclusive.
Experiments:
[1] = molecular target: DNA repair nuclease/redox regulator APEX1 (Homo sapiens) (UniProt P27695); experiment: qHTS Validation Assay for Inhibitors of the Human Apurinic/apyrimidinic Endonuclease 1 (APE1) (AID 1705;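 further: TAMRA fluorescence gain over two minutes as APE1 cuts a quenched THF abasic duplex; series mostly up to about 57 µM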)
In short: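 Substrate: 50 nM final fluorophore/quencher THF-abasic duplex. Enzyme preincubated with compounds 15 min, RT. Progress derived from fluorescence difference, third minus first kinetic read.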

[2] = molecular target: Endonuclease 4 (Escherichia coli (strain K12)) (UniProt P0A6C1); experiment: Counterscreen for APE1 Inhibitors: qHTS Validation Assay for Inhibitors of Endonuclease IV (AID 1708)
In short: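 Enzymatic AP-site incision assay using a double-stranded THF substrate labelled with TAMRA and BHQ-2; released fluorescence signals activity. Enzyme 2 nM, substrate 50 nM, 15 min compound preincubation.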

[3] = qHTS for differential inhibitors of proliferation of Plasmodium falciparum line 3D7 (AID 1876);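 further: parasite growth measured after three days of culture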
[4] = qHTS for differential inhibitors of proliferation of Plasmodium falciparum line Dd2 (AID 1882); conditions: Potency: Plasmodium falciparum Dd2 proliferation inhibition;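 further: series mostly up to about 29 µM; compound exposure of 72 h on infected erythrocytes; nearly all actives have a fitted effect of over 65% in size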
In short: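 SYBR Green I DNA fluorescence read-out, ex 485/em 535 nm. Signals were normalized to 0.29 uM artemisinin and DMSO wells, then corrected using vehicle-only plates flanking each stack. Parasite growth ran 72 h in erythrocytes before lysis.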

[5] = qHTS for differential inhibitors of proliferation of Plasmodium falciparum line W2 (AID 1883); conditions: Potency: Plasmodium falciparum W2 proliferation inhibition;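 further: potency means the concentration at half of the fitted maximal effect; parasites grown with compound for 72 h before lysis and staining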
[6] = molecular target: ATP-dependent DNA helicase Q1 (Homo sapiens) (UniProt P46063); experiment: qHTS Validation Assay for Inhibitors of RecQ-Like Dna Helicase 1 (RECQ1) (AID 2353)
In short: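 50 nM RECQ1T1 preincubated 15 min with compound in Tris pH 8.0 buffer with MgCl2, DTT, Tween-20 and 2.5 ug/ml poly(dI-dC); started with 200 nM TAMRA/BHQ-2 forked duplex and 2 mM ATP. Unwinding read as fluorescence (525/598 nm), two reads 2 h apart.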

[7] = molecular target: RecQ-like DNA helicase BLM (Homo sapiens) (UniProt P54132); experiment: qHTS Validation Assay for Inhibitors of Bloom's syndrome helicase (BLM) (AID 2364)
In short: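 Forked 20-bp duplex substrate (200 nM, TAMRA/BHQ-2) plus 2 mM ATP added after 15 min compound preincubation with 50 nM enzyme, pH 8.0, poly(dI-dC) 2.5 ug/ml. Strand separation followed by fluorescence (525/598 nm) over 2 h, normalized to enzyme-free and DMSO controls.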

[8] = Validation screen for inhibitors of Lassa infection (AID 463096; calls by dose curve)
[9] = Validation screen for small molecules that induce DNA re-replication in MCF 10A normal breast cells (AID 463097); further: nearly all actives have a fitted effect of over 60% in size
In short: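 Following 48 hr compound incubation (37 C, 5% CO2), MCF 10A cells receive Hoechst for 40 min at 37 C. Nuclei are then scanned (excitation 405 nm, emission 500-530 nm) for total fluorescence intensity.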

[10] = Quantitative high throughput screen for delayed death inhibitors of the malarial parasite plastid, 96 hour incubation (AID 488745); further: series mostly up to about 29 µM; nearly all actives have a fitted effect of over 70% in size
In short: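 P. falciparum carrying an integrated firefly luciferase reporter, grown in erythrocytes (2% hematocrit, 0.1% parasitemia final) in RPMI 1640/0.5% Albumax, was exposed to compound for 96 h (two generations) at 37 C, 5% CO2. Luminescence decrease indicated growth inhibition.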

[11] = Quantitative high throughput screen for delayed death inhibitors of the malarial parasite plastid, 48 hour incubation (AID 488752); further: nearly all actives have a fitted effect of over 65% in size
In short: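 Erythrocytes infected with P. falciparum carrying an integrated firefly luciferase reporter (2% hematocrit, 0.1% parasitemia final) were exposed to compounds in RPMI 1640/0.5% Albumax for 48 h at 37 C, 5% CO2. Growth inhibition was scored as reduced luminescence.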

[12] = molecular target: M-phase phosphoprotein 8 (Homo sapiens) (UniProt Q99549); experiment: qHTS Validation Assay for Inhibitors for MPP8 Chromodomain Interactions with Methylated Histone Tails (AID 488949);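 further: 50 nM MPP8 with 50 nM peptide preformed then compounds added for 30 min; AlphaScreen signal from MPP8 chromodomain bound to biotinylated H3K9me3 peptide; top concentration of the series differs between compounds; nearly all actives have a fitted effect of over 55% in size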
In short: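 Chemiluminescent proximity assay: histidine-tag capture via nickel acceptor beads, biotin peptide via streptavidin donor beads. Protein and peptide each at 50 nM, pH 7.4, with 30 min incubations at room temperature for complex formation, compound exposure and bead binding.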

[13] = molecular target: Transient receptor potential cation channel subfamily V member 1 (Homo sapiens) (UniProt Q8NER1); experiment: HTS Assay for Compounds that Act as Enhancers of the Vanilloid Receptor 1 (AID 488979)
In short: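 Calcium influx kinetics via Fluo-8 (480/520 nm) in TRPV1-expressing cells, 2000/well cultured overnight at 35.5C. Compound-alone read 3 min (agonist phase), followed by EC20 capsaicin challenge for 2 min (enhancer phase).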

[14] = molecular target: Galactokinase (Homo sapiens) (UniProt P51570); experiment: qHTS Validation Assay for Inhibitors of Human Galactokinase (GALK) (AID 493189)
In short: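 Enzyme activity is inferred from ATP consumption: human GALK phosphorylates galactose (100 uM) using 35 uM ATP for 1 h at room temperature, and luciferase-based Kinase-Glo Plus reports unconsumed ATP.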

[15] = Validation screen for small molecules that induce DNA re-replication in SW480 colon adenocarcinoma cells (AID 504364)
In short: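 SW480 cells seeded at 250 per well were exposed to compound or DMSO for 48 hr at 37 C, 5% CO2, then stained with Hoechst for 40 min. DNA content per nucleus was imaged (405 nm ex, 500-530 nm em).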

[16] = molecular target: Rap guanine nucleotide exchange factor 3 (Homo sapiens) (UniProt O95398); experiment: Confirmatory qHTS for agonist of cAMP-regulated guanine nucleotide exchange factor 3 (EPAC1) (AID 1645881);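 further: EPAC1 catalysed release of BODIPY-GDP from Rap1B seen as fluorescence loss; nearly all actives have a fitted effect of over 75% in size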
[17] = molecular target: Rap guanine nucleotide exchange factor 4 (Homo sapiens) (UniProt Q8WZA2); experiment: Confirmatory qHTS for agonist of cAMP-regulated guanine nucleotide exchange factor 4 (EPAC2) (AID 1645884);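 further: nucleotide exchange releases bodipy-GDP from Rap1 and this lowers its fluorescence; nearly all actives have a fitted effect of over 65% in size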
[18] = molecular target: Rap guanine nucleotide exchange factor 4 (Homo sapiens) (UniProt Q8WZA2); experiment: Confirmatory qHTS for antagonist of cAMP-regulated guanine nucleotide exchange factor 4 (EPAC2) (AID 1645885); further: nearly all actives have a fitted effect of over 25% in size
[19] = molecular target: Rap guanine nucleotide exchange factor 3 (Homo sapiens) (UniProt O95398); experiment: Counterscreen qHTS for antagonist of cAMP-regulated guanine nucleotide exchange factor 3 (EPAC1) (AID 1645888);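 further: fluorescence loss as bound BODIPY-GDP is released from Rap1B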
In short: (§1)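 Rap1B-BODIPY-GDP 250 nM + GDP 50 uM; cpds 7-pt, final 9.74 nM–152 uM (activator mode) or from 7.32 nM upwards (inhibitor mode); RT; FI 480/540 nm at 5 and 30 min, then ± cAMP, reread.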

[20] = molecular target: Rap guanine nucleotide exchange factor 3 (Homo sapiens) (UniProt O95398); experiment: Counterscreen qHTS for agonist of cAMP-regulated guanine nucleotide exchange factor 3 (EPAC1) (AID 1645889); further: nearly all actives have a fitted effect of over 40% in size
In short: as §1

Measured: Potency

Sequence of Rap guanine nucleotide exchange factor 4 (Homo sapiens) (Q8WZA2 whole entry, looked up): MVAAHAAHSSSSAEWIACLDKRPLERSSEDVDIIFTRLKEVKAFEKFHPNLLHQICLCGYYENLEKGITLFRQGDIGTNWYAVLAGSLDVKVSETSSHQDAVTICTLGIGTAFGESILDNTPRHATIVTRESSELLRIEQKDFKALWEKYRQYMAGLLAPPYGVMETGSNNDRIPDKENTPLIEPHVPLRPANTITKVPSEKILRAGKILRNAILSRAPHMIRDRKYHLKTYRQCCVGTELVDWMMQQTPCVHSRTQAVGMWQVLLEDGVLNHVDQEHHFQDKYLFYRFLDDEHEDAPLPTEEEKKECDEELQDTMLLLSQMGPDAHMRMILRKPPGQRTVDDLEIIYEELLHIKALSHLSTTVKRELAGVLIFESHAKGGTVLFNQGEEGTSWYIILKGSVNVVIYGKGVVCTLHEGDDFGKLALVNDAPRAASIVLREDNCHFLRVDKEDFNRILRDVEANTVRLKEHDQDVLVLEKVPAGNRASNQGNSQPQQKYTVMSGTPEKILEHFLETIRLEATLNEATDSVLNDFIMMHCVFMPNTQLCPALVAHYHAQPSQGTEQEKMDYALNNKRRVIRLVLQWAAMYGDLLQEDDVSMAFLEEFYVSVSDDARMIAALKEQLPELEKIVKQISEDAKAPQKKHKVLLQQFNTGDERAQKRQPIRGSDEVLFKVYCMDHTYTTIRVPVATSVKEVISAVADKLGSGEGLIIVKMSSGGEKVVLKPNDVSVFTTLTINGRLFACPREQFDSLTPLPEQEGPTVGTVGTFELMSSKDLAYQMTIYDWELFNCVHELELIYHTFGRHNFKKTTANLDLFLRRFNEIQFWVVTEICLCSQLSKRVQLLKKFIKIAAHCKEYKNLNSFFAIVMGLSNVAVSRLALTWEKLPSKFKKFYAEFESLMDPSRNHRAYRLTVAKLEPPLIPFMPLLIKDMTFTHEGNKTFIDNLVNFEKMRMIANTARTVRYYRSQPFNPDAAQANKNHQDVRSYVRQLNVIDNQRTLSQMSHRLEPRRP
Sequence of Rap guanine nucleotide exchange factor 3 (Homo sapiens) (O95398 whole entry, looked up): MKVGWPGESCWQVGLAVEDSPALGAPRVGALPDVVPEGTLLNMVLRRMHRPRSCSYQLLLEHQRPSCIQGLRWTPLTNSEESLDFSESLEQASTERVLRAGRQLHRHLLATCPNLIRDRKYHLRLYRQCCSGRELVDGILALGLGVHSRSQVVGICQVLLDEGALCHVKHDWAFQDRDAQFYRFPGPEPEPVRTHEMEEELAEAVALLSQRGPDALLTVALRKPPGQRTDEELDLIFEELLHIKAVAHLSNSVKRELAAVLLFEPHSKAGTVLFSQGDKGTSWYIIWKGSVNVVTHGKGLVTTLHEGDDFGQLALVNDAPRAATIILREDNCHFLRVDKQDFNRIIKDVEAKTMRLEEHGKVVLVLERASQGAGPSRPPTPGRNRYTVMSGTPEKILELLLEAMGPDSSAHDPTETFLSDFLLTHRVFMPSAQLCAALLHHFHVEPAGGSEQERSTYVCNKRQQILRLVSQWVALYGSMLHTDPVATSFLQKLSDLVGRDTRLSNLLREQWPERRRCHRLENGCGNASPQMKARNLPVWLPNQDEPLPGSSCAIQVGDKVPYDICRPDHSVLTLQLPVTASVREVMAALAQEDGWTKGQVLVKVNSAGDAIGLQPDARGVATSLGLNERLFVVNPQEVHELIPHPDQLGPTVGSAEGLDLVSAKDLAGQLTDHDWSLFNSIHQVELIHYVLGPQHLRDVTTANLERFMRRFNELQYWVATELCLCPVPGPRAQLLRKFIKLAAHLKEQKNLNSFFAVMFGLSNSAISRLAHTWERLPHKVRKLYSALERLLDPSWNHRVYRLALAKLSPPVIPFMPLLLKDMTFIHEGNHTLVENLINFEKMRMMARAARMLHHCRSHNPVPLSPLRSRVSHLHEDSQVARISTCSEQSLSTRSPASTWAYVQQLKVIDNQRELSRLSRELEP
Sequence of DNA repair nuclease/redox regulator APEX1 (Homo sapiens) (P27695 whole entry, looked up): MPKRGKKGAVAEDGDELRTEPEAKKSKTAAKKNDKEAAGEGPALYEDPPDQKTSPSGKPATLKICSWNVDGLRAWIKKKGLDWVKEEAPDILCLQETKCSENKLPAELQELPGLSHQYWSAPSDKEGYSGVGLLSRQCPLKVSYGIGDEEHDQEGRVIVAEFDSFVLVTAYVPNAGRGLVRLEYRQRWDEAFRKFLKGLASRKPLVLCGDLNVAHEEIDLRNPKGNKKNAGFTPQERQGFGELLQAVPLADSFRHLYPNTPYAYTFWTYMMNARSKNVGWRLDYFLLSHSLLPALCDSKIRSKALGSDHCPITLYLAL
Sequence of ATP-dependent DNA helicase Q1 (Homo sapiens) (P46063 whole entry, looked up): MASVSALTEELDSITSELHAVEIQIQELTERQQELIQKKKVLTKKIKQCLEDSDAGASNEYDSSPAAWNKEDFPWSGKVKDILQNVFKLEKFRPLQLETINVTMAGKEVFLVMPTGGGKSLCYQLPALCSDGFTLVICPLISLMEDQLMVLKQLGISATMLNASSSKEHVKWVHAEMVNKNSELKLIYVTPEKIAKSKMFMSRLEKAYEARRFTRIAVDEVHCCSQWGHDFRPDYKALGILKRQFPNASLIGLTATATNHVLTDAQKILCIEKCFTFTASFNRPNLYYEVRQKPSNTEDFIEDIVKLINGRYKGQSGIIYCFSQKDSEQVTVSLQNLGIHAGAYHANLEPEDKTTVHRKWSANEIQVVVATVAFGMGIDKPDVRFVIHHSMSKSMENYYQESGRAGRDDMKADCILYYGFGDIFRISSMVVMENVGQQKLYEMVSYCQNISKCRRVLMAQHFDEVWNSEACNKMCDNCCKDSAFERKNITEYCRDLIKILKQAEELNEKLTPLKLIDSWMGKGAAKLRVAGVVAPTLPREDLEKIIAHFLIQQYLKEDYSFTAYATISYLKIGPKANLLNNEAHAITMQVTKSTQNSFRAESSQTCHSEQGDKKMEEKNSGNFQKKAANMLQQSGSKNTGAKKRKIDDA
Sequence of M-phase phosphoprotein 8 (Homo sapiens) (Q99549 whole entry, looked up): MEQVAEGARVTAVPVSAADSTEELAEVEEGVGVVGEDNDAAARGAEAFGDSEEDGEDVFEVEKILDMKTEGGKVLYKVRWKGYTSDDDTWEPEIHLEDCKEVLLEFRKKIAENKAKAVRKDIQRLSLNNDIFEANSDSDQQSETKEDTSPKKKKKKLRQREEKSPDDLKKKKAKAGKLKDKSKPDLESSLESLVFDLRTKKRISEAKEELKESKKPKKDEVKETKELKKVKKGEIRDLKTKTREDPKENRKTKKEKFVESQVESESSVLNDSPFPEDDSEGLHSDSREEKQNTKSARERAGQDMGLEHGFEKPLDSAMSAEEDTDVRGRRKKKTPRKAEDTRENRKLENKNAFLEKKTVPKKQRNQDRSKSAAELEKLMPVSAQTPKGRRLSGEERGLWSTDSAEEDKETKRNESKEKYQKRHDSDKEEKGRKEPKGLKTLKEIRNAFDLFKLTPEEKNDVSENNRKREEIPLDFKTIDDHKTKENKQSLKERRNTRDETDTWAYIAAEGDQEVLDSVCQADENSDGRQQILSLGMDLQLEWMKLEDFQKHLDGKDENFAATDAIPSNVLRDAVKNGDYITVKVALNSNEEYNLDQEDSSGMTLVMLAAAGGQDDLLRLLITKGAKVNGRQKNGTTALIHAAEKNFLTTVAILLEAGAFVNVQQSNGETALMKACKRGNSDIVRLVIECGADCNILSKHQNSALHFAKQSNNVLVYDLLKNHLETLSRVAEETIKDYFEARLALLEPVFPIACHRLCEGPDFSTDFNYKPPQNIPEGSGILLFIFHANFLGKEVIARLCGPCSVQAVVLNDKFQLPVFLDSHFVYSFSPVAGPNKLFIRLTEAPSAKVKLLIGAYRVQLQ
Sequence of Galactokinase (Homo sapiens) (P51570 whole entry, looked up): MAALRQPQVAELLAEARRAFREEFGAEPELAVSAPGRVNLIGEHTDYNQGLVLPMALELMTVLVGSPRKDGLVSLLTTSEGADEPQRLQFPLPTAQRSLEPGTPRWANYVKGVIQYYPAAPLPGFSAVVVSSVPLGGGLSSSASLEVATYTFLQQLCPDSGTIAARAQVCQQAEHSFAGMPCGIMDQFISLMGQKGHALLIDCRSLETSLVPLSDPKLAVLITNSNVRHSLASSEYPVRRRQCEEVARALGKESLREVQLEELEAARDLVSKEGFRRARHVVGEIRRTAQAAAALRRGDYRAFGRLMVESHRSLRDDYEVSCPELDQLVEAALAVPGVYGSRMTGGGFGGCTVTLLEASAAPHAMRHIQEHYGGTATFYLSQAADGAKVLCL
Sequence of Transient receptor potential cation channel subfamily V member 1 (Homo sapiens) (Q8NER1 whole entry, looked up): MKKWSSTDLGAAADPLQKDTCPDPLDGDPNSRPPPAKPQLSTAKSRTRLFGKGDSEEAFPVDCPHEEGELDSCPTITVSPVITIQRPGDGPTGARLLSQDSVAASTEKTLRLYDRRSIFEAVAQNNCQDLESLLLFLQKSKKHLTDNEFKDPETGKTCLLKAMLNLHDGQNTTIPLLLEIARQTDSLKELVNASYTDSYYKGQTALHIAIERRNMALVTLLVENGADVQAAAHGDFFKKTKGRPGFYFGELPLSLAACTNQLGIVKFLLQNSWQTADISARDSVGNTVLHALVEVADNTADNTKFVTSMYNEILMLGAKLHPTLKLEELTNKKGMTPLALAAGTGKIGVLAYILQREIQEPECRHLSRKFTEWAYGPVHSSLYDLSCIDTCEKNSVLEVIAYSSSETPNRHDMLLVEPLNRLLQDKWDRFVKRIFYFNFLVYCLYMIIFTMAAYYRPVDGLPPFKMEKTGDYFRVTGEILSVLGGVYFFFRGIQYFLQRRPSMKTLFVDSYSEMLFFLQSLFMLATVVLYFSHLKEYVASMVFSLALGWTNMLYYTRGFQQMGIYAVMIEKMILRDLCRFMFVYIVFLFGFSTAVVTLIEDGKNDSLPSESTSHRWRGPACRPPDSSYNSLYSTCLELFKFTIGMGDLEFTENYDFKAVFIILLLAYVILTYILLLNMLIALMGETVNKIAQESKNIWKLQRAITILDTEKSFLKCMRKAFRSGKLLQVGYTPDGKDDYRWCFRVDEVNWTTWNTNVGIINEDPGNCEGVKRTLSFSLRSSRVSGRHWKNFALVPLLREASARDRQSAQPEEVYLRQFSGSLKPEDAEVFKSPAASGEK

C[C@]12CC[C@@H](O)CC1CCC1C2CC[C@]2(C)C(=O)CC[C@@H]12 (some centres not stated)
active: [5] 10 µM
not listed: [16] | [17] | [18] | [19] | [20]
inactive: all other assays above

Cn1ncnc2c(=O)n(C)c(=O)nc1-2
inactive: [16] | [17] | [18] | [19] | [20]

Cc1cccc(C)c1-n1nnnc1C(c1ccccc1OC(F)(F)F)N1CCC(n2c(=O)[nH]c3ccccc32)CC1 (configuration not stated)
inactive: [16] | [17] | [18] | [19] | [20]

CCn1nc(/C=C/c2ccccc2)nc2c(=O)n(C)c(=O)nc1-2
inactive: [16] | [17] | [19] | [20]

O=[N+]([O-])c1ccc(N(CCO)CCO)c2c1no[n+]2[O-]
inactive: [16] | [17] | [20]
